Measured values reported in PubChem BioAssay AID940 (Emory University Molecular Libraries Screening Center, 2007).
Several values for one entry are separate records, joined by “and”; a condition that tells them apart may be missing. Identical values can stand only once. The whole screen tested about 260,000 compounds, of which about 2,200 (0.85%) were called active. This is one part of a sample in which actives are shown more often than they occur.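 Rule for the calls: active = compounds whose cAMP rise, as percent of the full-agonist control response, exceeds 60; inactive = the rest.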 Some structures have more than one record in an assay (separate samples or runs), and their calls can disagree.

Biological target: Prostaglandin E2 receptor EP2 subtype (Homo sapiens) (UniProt P43116)
Sequence (P43116 whole entry, looked up): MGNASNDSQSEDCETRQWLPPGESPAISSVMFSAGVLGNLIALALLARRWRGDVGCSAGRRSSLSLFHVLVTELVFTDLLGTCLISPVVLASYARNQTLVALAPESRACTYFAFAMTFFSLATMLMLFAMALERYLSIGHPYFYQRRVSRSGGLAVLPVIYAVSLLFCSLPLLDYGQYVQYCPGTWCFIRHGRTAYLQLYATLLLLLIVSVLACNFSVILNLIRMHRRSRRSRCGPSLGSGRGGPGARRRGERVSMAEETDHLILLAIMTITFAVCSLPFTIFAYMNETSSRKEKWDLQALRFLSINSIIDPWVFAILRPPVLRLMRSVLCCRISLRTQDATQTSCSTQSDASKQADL
Assay: EP2 receptor modulators, cAMP readout, primary screen, cell-based, HTRF cAMP, PGE2 stimulation (AID 940);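 note: rat C6 glioma line stably carrying human EP2 under a CMV promoter; the protocol text gives 20 µM as final concentration; 100% = response of wells given 1 µM PGE2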
Details: EP2-expressing cells, cAMP HTRF FRET, PGE2 co-stimulation; at 25 µM; stronger effect = higher value

induction, active:
NC(=O)COc1ccc(C23CC4CC(CC(C4)C2)C3)cc1 87.8%
Cc1cccc2cc(CN(Cc3cccs3)C(c3nnnn3C3CCCC3)C(C)C)c(=O)[nH]c12 (stereo not given) 63.3% and 74.3%
Cc1cc(-c2cccs2)nc(-n2cccc2)n1 62.7%
COC(=O)C1=C(C)N(C)C(C)=C(C(=O)OC)C1c1cccc(Br)c1 66.5%
CCCC(=O)Nc1ncnc2c1ncn2C1O[C@@H]2COP(=O)(O)O[C@H]2[C@H]1OC(=O)CCC (stereo not given in full) 107%
CCc1ccccc1NC(=O)/C(=C/c1ccccc1)c1ccccc1 65.2%
O=C(Nc1ccccc1N1CCCCC1)c1ccc2nccnc2c1 87.1%
CC(C)N(C(=O)CSc1nc(COc2ccccc2)nc2ccccc12)C(C)C 60.5% and 78.3%
CCC(C)(C)c1ccc(OCC(=O)N(C)C)c(C(C)(C)CC)c1 76%
CCOC(=O)C1=C(CN2CCc3ccccc32)NC(=O)NC1c1cccc([N+](=O)[O-])c1 (stereo not given) 64.5%

induction, inactive:
COc1ccc(CSc2nc(N3CCOCC3)c3c(c2C#N)CC(C)(C)OC3)cc1 37.4%
COc1ccc(NCc2nnc(SCC(=O)Nc3ccccc3OC)n2C)cc1 -42.3%
COc1ccc2nc(C)cc(SCC(=O)Nc3ccccc3Br)c2c1 -51.4%
CCOc1ccc2cc(C#N)c(SCC(=O)OC)nc2c1 47%
Cc1ccc2cc(C(c3nnnn3C3CCCC3)N3CCC(C)CC3)c(=O)[nH]c2c1C (stereo not given) -2.6%
c1ccc(-c2cc(N3CCCCC3)c3ccccc3n2)cc1 40.2%
CS(=O)(=O)N1CCCc2cc(C(O)CN3CCN(c4cnccn4)CC3)ccc21 (stereo not given) -3.55%
O=C(Nc1cccc2ccccc12)C1CCN(C(=O)c2cccc(Cl)c2)CC1 -52%
CCS(=O)(=O)N1CCN(c2nc3ccccc3s2)CC1 -84.9%
CC(=O)C1CC(CC(=O)N[C@H](Cn2nnc3ccccc32)C(C)C)C1(C)C (stereo not given in full) -25.1%
CCN(CC)c1nc2c(c(=O)n(C)c(=O)n2C)n1Cc1ccc(C)cc1 -126%
O=C(Nc1nnc(SCC(=O)N2CCCCC2)s1)c1ccco1 -9.97%
Cc1ccc2nc(NC(=O)c3c(O)c4cccc5c4n(c3=O)CC5)sc2c1 -11.9%
COC(=O)CSc1nc2ccccc2c(=O)n1Cc1ccccc1 47.6%
CCn1c(SCC(=O)Nc2ccc(C)cc2C)nnc1C(C)C -31.6%
CN1c2ncccc2C(=O)NC12CCN(C(=O)Cn1ncc3ccccc3c1=O)CC2 -10.6%
CC1(C)CCCC2(C)C3C1[C@@H](O)C2(C)C[C@H]3O (stereo not given in full) 15.3%
Cc1nn2c(NCc3cccnc3)c3c(nc2c1-c1cccs1)CCC3 -40.8%
CC1CCN(c2nc3c(c(=O)[nH]2)CCN(Cc2c(O)ccc4ccccc24)C3)CC1 -22.9%
O=C(CSc1nnc(-c2ccccc2)o1)N1CCOCC1 1.42%
COc1cccc(-c2ccc(NS(=O)(=O)c3ccc4c(c3)CCC(=O)N4)cc2)c1 -97.5%
Cc1ccc(C)c(NC(=O)c2ccc3nccnc3c2)c1 -54%
COc1ccc(CNC(=O)CCSc2nc(-c3ccco3)cc(C(F)(F)F)n2)cc1OC -21.3%
Cc1ccc(CN(Cc2cc3cc4c(cc3[nH]c2=O)OCCO4)Cc2nnnn2C2CCCC2)cc1 2.08%
COc1ccc(-c2ccc(SCC(=O)N3c4ccccc4CCc4ccccc43)nn2)cc1OC 28.9%
COc1ccc(C)cc1N(CC(=O)NC1CCCC1)C(=O)c1snc(C(N)=O)c1N -63.9%
CN1CCN(C(c2ccccc2Cl)c2nnnn2C2CCCCC2)CC1 (stereo not given) -13.7%
CCc1cc(-c2n[nH]c(=S)n2CC(C)C)cs1 -1.28%
Clc1c(-c2nnc(-c3ccc(N4CCOCC4)cc3)o2)sc2ccccc12 -13.2%
CC(=O)Nc1ccc(NC(=O)CN2CCCC(C)C2)c(Cl)c1 (stereo not given) -9.9%
CS(=O)(=O)N1CCc2cc(C(=O)N3C4CCC3CC(c3ccc(F)cc3)C4)ccc21 (stereo not given) -36.1%
O=c1[nH]c2ccc(S(=O)(=O)N3CCCC(c4ccccc4)C3)cc2[nH]1 (stereo not given) -114%
Nc1nonc1-c1nc2ccccc2n1Cc1ccc(F)cc1 28.5%
COc1cccc(C2(NC(=O)c3cccc(N4CCCCS4(=O)=O)c3)CCCC2)c1 -5.04%
O=C(Nc1ccccc1F)c1ccccc1-c1ccccc1 33.6%
Cn1c(COc2cccc3ccccc23)nnc1SCC(=O)Nc1ccccc1Cl 5.15%
C=C(C)Cn1c(N2CCC(C)CC2)nc2c1c(=O)[nH]c(=O)n2C -6.93%
CCN1CCCC1CN(Cc1cc2cc(OC)c(OC)cc2[nH]c1=O)C(=O)Nc1ccccc1Cl (stereo not given) -41.6%
Cc1cc2ccccc2nc1SCC(=O)Nc1ccccc1F 39.1%
CCCC(NC(=O)c1cnc(SC)nc1)c1cccs1 (stereo not given) -29.9%
CC(C)Cc1nc(Cl)c(C#N)c2c1CCC2 6.62%
COCC(=O)Nc1nnc(Cc2ccccc2)s1 -1.1%
CCC(c1nnnn1C1CCCC1)N(Cc1cccs1)Cc1cc2ccc(C)c(C)c2[nH]c1=O (stereo not given) 49%
COc1cccc(CN2CCC(C(=O)NC(C)(C)C)CC2)c1O -12.3%

induction, 57.4% (inactive) and 67% (active):
CC1CCN(c2nc3c(c(=O)[nH]c(=O)n3C)n2CCCc2ccccc2)CC1
